Test results from PubChem BioAssay.
Measured potencies and affinities stand elsewhere. Results filed as inconclusive are left out. Activity calls are given as the source filed them. Unless noted, how the calls were made is not given here.

Legend:
[1] = RMG-1 ovarian cancer cell viability loss – cherry-pick, dose response (AID 687029;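 active means signal drop whose fitted half-maximal concentration is at most twice the top valid dose, in every test run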;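 further: cells exposed to compound for 96 hours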)
[2] = IOSE-T80 viability loss, PAX8-independent line – cell-based, cherry-pick, selectivity assay for PAX8 inhibitor project, dose response (AID 687032;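 active means fitted half-maximal concentration for viability loss no higher than twice the top valid dose, in every repeat run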;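 further: cells exposed to compound for 96 h before reading; 0% = neutral control wells and -100% = 2 µM mitoxantrone kill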)
[3] = CMV-driven luciferase expression suppression in HEK293 – cell-based, luminescence, dry powder, counter-screen for Pax8 inhibitor project, dose response (AID 743020;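 active means signal-lowering compounds whose fitted half-maximal concentration is at or below twice the top tested dose in every run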;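 further: HEK293 cells stably expressing the CMV luciferase reporter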)
[4] = general cell-killing toxicity readout – plate reader, dry powder samples, cytotoxicity control for PAX8 inhibitor project, dose response (AID 743021)
[5] = toxicity toward immortalized ovarian surface epithelium – cell-based, plate reader, dry powder samples, cytotoxicity control for PAX8 inhibitor project, dose response (AID 743045);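 further: 0% = neutral control median and -100% = positive control median; more negative values mean more cell killing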
[6] = A2780 cell killing – plate reader, dry powder samples, cytotoxicity control, dose response (AID 743046);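 further: 0% = neutral control wells and -100% = cytotoxic reference compound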
[7] = OVCAR8 cell viability loss – plate reader, dry powder samples, PAX8 project, dose response (AID 743197)

Measured: activity change, negative = cytotoxicity

COc1ccc(S(=O)(=O)Nc2ccc3c(c2)C(=O)N([C@H](C)CO)C[C@H](C)[C@@H](CN(C)S(=O)(=O)c2ccc(F)cc2)OCCCC[C@H](C)O3)cc1
not listed: [6] | [7]
inactive: all other assays above

C[C@@H]1CN([C@@H](C)CO)C(=O)c2cc(NC(=O)Nc3ccc(C(F)(F)F)cc3)ccc2O[C@H]1CN(C)C(=O)Nc1ccc(C(F)(F)F)cc1
not listed: [7]
inactive: all other assays above

O=C(C1CCCC1)N1CC[C@@H]2[C@H](CO)Nc3ccc(C4=CCCCC4)cc3[C@@H]21
not listed: [7]
inactive: all other assays above

C[C@@H]1CN([C@@H](C)CO)C(=O)Cc2cc(NC(=O)Nc3ccc(C(F)(F)F)cc3)ccc2O[C@H]1CN(C)Cc1ccc2c(c1)OCO2
not listed: [7]
inactive: all other assays above

COc1ccc(S(=O)(=O)Nc2ccc3c(c2)C(=O)N([C@H](C)CO)C[C@@H](C)[C@@H](CN(C)Cc2ccc(C(F)(F)F)cc2)OCCCC[C@@H](C)O3)cc1
not listed: [6] | [7]
inactive: all other assays above

C[C@@H]1CCCCO[C@@H](CN(C)Cc2ccc(C(F)(F)F)cc2)[C@H](C)CN([C@H](C)CO)C(=O)c2cc(NS(=O)(=O)c3ccc(F)cc3)ccc2O1
not listed: [6] | [7]
inactive: all other assays above

C[C@@H]1CN([C@H](C)CO)C(=O)c2cc(NS(=O)(=O)c3ccc(Cl)cc3)ccc2O[C@@H](C)CCCCO[C@H]1CN(C)Cc1ccc2c(c1)OCO2
not listed: [7]
inactive: all other assays above

C[C@@H]1CCCCO[C@H](CN(C)Cc2ccc(Cl)c(Cl)c2)[C@@H](C)CN([C@@H](C)CO)C(=O)c2cc(NC(=O)Cc3ccccc3)ccc2O1
not listed: [7]
inactive: all other assays above

C[C@@H]1CCCCO[C@H](CN(C)Cc2ccc(C(F)(F)F)cc2)[C@@H](C)CN([C@@H](C)CO)C(=O)c2cc(NS(=O)(=O)c3ccc(F)cc3)ccc2O1
not listed: [6] | [7]
inactive: all other assays above

COc1ccc2c3c(n(C)c2c1)[C@H](CO)N(C(=O)Nc1ccc(F)cc1)CC31CCN(C(=O)c2ccc3c(c2)OCO3)CC1
not listed: [6] | [7]
inactive: all other assays above

C[C@@H]1CN([C@H](C)CO)C(=O)c2cc(NC(=O)Nc3ccc(C(F)(F)F)cc3)ccc2O[C@@H](C)CCCCO[C@H]1CN(C)C(=O)Nc1ccc(C(F)(F)F)cc1
not listed: [6] | [7]
inactive: all other assays above

O=C1CN(S(=O)(=O)Cc2ccccc2)C[C@@H]2[C@@H](c3ccc(C#CC4CC4)cc3)[C@@H](CO)N12
inactive: [1] | [2] | [3] | [4] | [5] | [6] 19% [at 8 µM]

Cc1noc(C)c1S(=O)(=O)Nc1ccc2c(c1)C(=O)N([C@H](C)CO)C[C@@H](C)[C@@H](CN(C)Cc1ccc(C(F)(F)F)cc1)OCCCC[C@H](C)O2
not listed: [7]
inactive: all other assays above

COc1cccc(-c2ccc3c(c2)[C@H]2[C@H](CCN2S(=O)(=O)c2ccccc2OC)[C@@H](CO)N3C)c1
not listed: [7]
inactive: all other assays above

C[C@@H]1CCCCO[C@@H](CN(C)Cc2ccc3c(c2)OCO3)[C@@H](C)CN([C@@H](C)CO)C(=O)c2cc(NC(=O)Nc3ccc(C(F)(F)F)cc3)ccc2O1
not listed: [7]
inactive: all other assays above

C[C@@H]1CN([C@H](C)CO)C(=O)c2cc(NC(=O)CCC(F)(F)F)ccc2O[C@@H](C)CCCCO[C@@H]1CN(C)Cc1ccc(Cl)c(Cl)c1
not listed: [6] | [7]
inactive: all other assays above

COc1ccccc1NC(=O)N1CCCCN2[C@@H](CO)[C@@H](c3ccc(C#Cc4ccccc4)cc3)[C@@H]2C1
not listed: [7]
inactive: all other assays above

O=S(=O)(Nc1cccc2cccnc12)c1ccccc1
not listed: [7]
inactive: all other assays above

O=C1CN(S(=O)(=O)Cc2ccccc2)C[C@@H]2[C@@H](c3ccc(C#CCC4CCCC4)cc3)[C@@H](CO)N12
not listed: [6] | [7]
inactive: all other assays above

C[C@@H]1CN([C@H](C)CO)C(=O)c2cc(NC(=O)Nc3ccc4c(c3)OCO4)ccc2O[C@@H](C)CCCCO[C@H]1CN(C)Cc1ccc(C(F)(F)F)cc1
not listed: [6] | [7]
inactive: all other assays above

Cc1cccc(S(=O)(=O)N2CCCCN3[C@H](CO)[C@H](c4ccc(C#C[C@H](C)O)cc4)[C@H]3C2)c1
not listed: [7]
inactive: all other assays above

CCCC#Cc1ccc([C@H]2[C@@H](CO)N3CCCCN(S(=O)(=O)Cc4ccccc4)C[C@H]23)cc1
not listed: [7]
inactive: all other assays above

C[C@@H]1CCCCO[C@@H](CN(C)Cc2ccc(C(F)(F)F)cc2)[C@H](C)CN([C@@H](C)CO)C(=O)c2cc(NC(=O)NC3CCCCC3)ccc2O1
not listed: [7]
inactive: all other assays above

C[C@@H]1CCCCO[C@H](CN(C)Cc2ccc(C(F)(F)F)cc2)[C@H](C)CN([C@@H](C)CO)C(=O)c2cc(NC(=O)Nc3ccc4c(c3)OCO4)ccc2O1
not listed: [6] | [7]
inactive: all other assays above

O=C(C[C@@H]1CC[C@@H]2[C@H](COC[C@@H](O)CN2C(=O)Nc2ccc(Cl)c(Cl)c2)O1)NCc1ccc(Cl)cc1
not listed: [6] | [7]
inactive: all other assays above

C[C@@H]1CN([C@@H](C)CO)C(=O)c2cc(NS(=O)(=O)c3ccc(F)cc3)ccc2O[C@@H](C)CCCCO[C@@H]1CN(C)Cc1ccc(C(F)(F)F)cc1
not listed: [6] | [7]
inactive: all other assays above

C[C@@H]1CN([C@@H](C)CO)C(=O)c2cc(NC(=O)Nc3ccc(C(F)(F)F)cc3)ccc2O[C@@H](C)CCCCO[C@H]1CN(C)Cc1ccc2c(c1)OCO2
not listed: [7]
inactive: all other assays above

O=C(Nc1cccc(F)c1)N1CCCCN2[C@@H](CO)[C@@H](c3ccc(-c4ccccc4F)cc3)[C@@H]2C1
inactive: all assays above

C[C@@H]1CN([C@H](C)CO)C(=O)c2cc(NC(=O)Nc3ccc(C(F)(F)F)cc3)ccc2O[C@@H](C)CCCCO[C@H]1CN(C)C(=O)c1ccccc1
not listed: [5] | [7]
inactive: all other assays above

C[C@@H]1CN([C@H](C)CO)C(=O)c2cc(NC(=O)Nc3ccc(C(F)(F)F)cc3)ccc2O[C@@H](C)CCCCO[C@@H]1CN(C)Cc1ccc2c(c1)OCO2
not listed: [7]
inactive: all other assays above

C[C@@H]1CN([C@@H](C)CO)C(=O)Cc2cc(NC(=O)CCC(F)(F)F)ccc2O[C@H]1CN(C)Cc1ccc(Oc2ccccc2)cc1
inactive: all assays above

O=C(Nc1ccc(C(F)(F)F)cc1)N1C[C@@H]2N[C@H](C1)C2c1ccc(/C=C/c2ccccc2)cc1 (stereo partly drawn)
not listed: [6]
inactive: all other assays above

COc1cccc2sc(N(CCCN(C)C)C(=O)CCS(=O)(=O)c3ccccc3)nc12
not listed: [7]
inactive: all other assays above

C[C@H]1CCCCO[C@H](CN(C)C(=O)Nc2ccc(C(F)(F)F)cc2)[C@@H](C)CN([C@@H](C)CO)C(=O)c2cc(NC(=O)CCC(F)(F)F)ccc2O1
inactive: all assays above

O=C(Nc1ccccc1F)N1CCCCN2[C@@H](CO)[C@@H](c3ccc(/C=C/c4ccccc4)cc3)[C@@H]2C1
inactive: all assays above

C[C@@H]1CCCCO[C@H](CN(C)Cc2ccc(C(F)(F)F)cc2)[C@H](C)CN([C@H](C)CO)C(=O)c2cc(NC(=O)Cc3ccccc3)ccc2O1
not listed: [7]
inactive: all other assays above

C[C@H]1CCCCO[C@@H](CN(C)Cc2ccc(C(F)(F)F)cc2)[C@@H](C)CN([C@@H](C)CO)C(=O)c2cc(NC(=O)Nc3ccc4c(c3)OCO4)ccc2O1
not listed: [7]
inactive: all other assays above

O=C(C[C@@H]1C[C@H]2c3cc(NS(=O)(=O)c4ccc(F)cc4)ccc3O[C@H]2[C@H](CO)O1)NCc1ccc(Cl)cc1
not listed: [5] | [7]
inactive: all other assays above

C[C@H](CO)N1C[C@H](C)[C@@H](CN(C)Cc2ccc(-c3ccccc3)cc2)Oc2ccc(NS(=O)(=O)c3ccc(F)cc3)cc2CC1=O
not listed: [7]
inactive: all other assays above

C[C@@H]1CN([C@@H](C)CO)C(=O)Cc2cc(NS(=O)(=O)c3cccs3)ccc2O[C@H]1CN(C)Cc1ccc(C(F)(F)F)cc1
inactive: all assays above

C[C@@H]1CN([C@@H](C)CO)C(=O)Cc2cc(NS(=O)(=O)c3ccc(F)cc3)ccc2O[C@H]1CN(C)Cc1ccc(C(F)(F)F)cc1
not listed: [7]
inactive: all other assays above

C[C@@H]1CCCCO[C@@H](CN(C)Cc2ccc(C(F)(F)F)cc2)[C@H](C)CN([C@@H](C)CO)C(=O)c2cc(NC(=O)Cc3ccccc3)ccc2O1
not listed: [7]
inactive: all other assays above
